# Compound activity deposited in PubChem by several laboratories.
# M1 agonist = agonists of M1 muscarinic receptor; CHO-M1 cells, Fluo-4 calcium fluorescence, agonist mode; active compounds read high; B-score at 10 µM; hit rate 3% among 64,000; AID 626;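 active means fluorescence rise, raw or as B-score row- and column-corrected plate score, outside the 99.7% band of its plate's samples, either direction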
# M1 antagonist = M1 muscarinic receptor (rat) antagonism; P08482; CHO-M1 cells, Fluo-4 calcium, ACh EC80 antagonist mode; active compounds read low; AID 628; hit rate 3.4% among 64,000; B-score at 10 µM;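 active means calcium fluorescence response, raw or row-and-column corrected B-score, differing from the plate sample mean either way at a set confidence level, mostly lower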
# PTK2B oligo ant = antagonists of human Pyk2 oligomerization. hit rate 0.83% among 99,000. Q14289. z-score (the deposit names both 25 µM and 10 µM). Q293 cells, Pyk2 FERM NanoBiT luminescence; active compounds read low;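 active means Z-score of -3 or lower, scaled per plate to the spread of control and sample wells; inactive means z-score above -3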;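 further: negative z-score means lost luminescence so less FERM oligomerization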
# Cav3 T inh = inhibitors of human Cav3.2 T-type calcium channel | O95180 | Cav3.2-expressing cells, Fluo-4 calcium fluorescence FDSS; active compounds read low | B-score at 10 µM | hit rate 4% among 100,000 | AID 449739;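 active means single-dose well whose peak fluorescence ratio is a statistical outlier from its plate by either plate-standardised score or position-corrected B-score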
# M1 agonist conf = confirmation of rat M1 muscarinic receptor agonists | AID 1488 | shares compounds with M1 agonist | fluorescence change (max-min) at 10 µM | CHO-M1 cells, Fluo-4 calcium fluorescence, agonist mode; actives lie on both sides | hit rate 19% among 1,700;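 active means fluorescence change differs from the solvent-only DMSO control mean at a set confidence level in both duplicate runs; inconclusive means differs from solvent-only control mean in just one of two runs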;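 further: an EC20 dose of acetylcholine follows compound addition during the same imaging run; raw fluorescence intensity difference in instrument units with no normalization to controls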
# M4 agonist ctr = rat M4 muscarinic agonism, M1 counter-screen. CHO M4/Gqi5 cells, Fluo-4 calcium fluorescence, agonist mode; actives lie on both sides. fluorescence change (max-min) at 10 µM. hit rate 9% among 1,700. shares compounds with M1 agonist. AID 1741;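 active means fluorescence change differing from the plate's solvent-only control wells at 99.7% confidence in both duplicates, whether higher or lower; inconclusive means differs from solvent controls in only one of two duplicates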
# Target sequence (P08485 whole entry, looked up): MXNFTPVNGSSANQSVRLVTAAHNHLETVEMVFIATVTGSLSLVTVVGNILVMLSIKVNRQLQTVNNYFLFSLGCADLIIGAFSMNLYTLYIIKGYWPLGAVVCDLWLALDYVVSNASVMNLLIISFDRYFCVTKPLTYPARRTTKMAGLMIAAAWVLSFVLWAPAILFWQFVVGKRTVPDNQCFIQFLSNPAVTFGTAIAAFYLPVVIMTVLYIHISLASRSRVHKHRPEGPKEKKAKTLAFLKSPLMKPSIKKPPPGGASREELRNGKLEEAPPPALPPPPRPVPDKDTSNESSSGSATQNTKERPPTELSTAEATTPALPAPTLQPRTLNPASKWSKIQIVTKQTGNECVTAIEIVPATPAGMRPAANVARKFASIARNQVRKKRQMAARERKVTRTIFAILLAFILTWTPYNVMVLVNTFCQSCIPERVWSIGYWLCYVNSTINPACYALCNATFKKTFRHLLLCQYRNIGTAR
# * marks the source's active call; other numbers are inactive results; ? = inconclusive; . = not tested or not shown. A selection: hits, their analogues and other compounds. The true share with any hit is near 7.1%.
SMILES,M1 agonist,M1 antagonist,PTK2B oligo ant,Cav3 T inh,M1 agonist conf,M4 agonist ctr
COc1cc(C(c2nnnn2C2CCCC2)N2CCc3ccccc3C2)ccc1O (centres undefined),0.0147,0.0958,0.2,-2.78,.,.
CN(c1ccc(C(=O)N2CCN(Cc3ccc4c(c3)OCO4)CC2)cc1)S(=O)(=O)c1ccccc1,.,.,0.16,-2.28,.,.
COC(C/C=C\[C@H](O)[C@@H](C)OCc1ccccc1)OC,.,.,.,-0.137,.,.
CN(C)C(=O)CSc1nnc(Cc2ccc([N+](=O)[O-])cc2)o1,.,.,0.6,1.41,.,.
CCN(C(=O)COc1cc(=O)n(CC)c2ccccc12)c1cccc(Cl)c1,4.36*,-0.745,-1.43,.,-15.3,-27.5
O=C(CCn1c(=O)[nH]c2ccccc2c1=O)N1CCN(c2ccc(Cl)cc2)CC1,-0.00166,1.11,-0.36,-0.663,.,.
Nc1cccc2c1C(=O)N(C(=O)c1ccc(S(=O)(=O)N3CCCCCC3)cc1)C2=O,7.5*,-0.035,0.41,-0.108,22.9,-22.9
O=C(N/N=C/c1ccccc1O)C1(O)c2ccccc2-c2ccccc21,.,.,-1.09,.,.,.
CSc1ccccc1NC(=O)c1cnccn1,0.0174,0.972,-0.43,-1.54,.,.
CCOC(=O)c1ccccc1NS(=O)(=O)c1ccccc1F,1.54,0.672,-1.74,-1.71,.,.
COc1ccccc1C(=O)NC(=Nc1nc2ccccc2o1)NC(=O)c1ccccc1OC,6.44*,-0.456,-1.28,-3,?,-50.1
CCOC(=O)Cc1csc(NC(=O)CSc2ncnc3c2cnn3-c2ccccc2Cl)n1,10.7*,-1.17,-2.29,-6.24*,2.92,8.34
CN1C(=O)c2cccc(NCCCN3C(=O)c4ccccc4C3=O)c2C1=O,4.77*,1.06,1.24,-1.99,8.12,16.1
C=CCn1c(NC(=O)c2ccccc2Cl)c(C#N)c2nc3ccccc3nc21,6.85*,-0.973,-0.34,-7.05*,30.1,2.63
COc1ccc(CC(=O)NCCN2CCCC2)cc1,.,.,0.05,1.22,.,.
c1ccc(Cn2nnnc2C(c2cccs2)N2CCSCC2)cc1 (centres undefined),-0.0121,-0.464,-0.92,-3.42,.,.
CC[C@@H](C(=O)n1nc(C)cc1C)[C@H](NS(=O)(=O)c1ccc(C)cc1)c1ccccc1,.,.,-0.71,0.0457,.,.
CSc1nc(-c2ccco2)cc(-c2ccccc2)c1C#N,15.4*,0.1,-0.92,.,?,?
CCNc1cccc2c1C(=O)N(C)C2=O,179*,-0.688,0.38,-4.09*,928*,935*
COc1ccc(C2C(C(=O)NC(C)C)c3ccccc3C(=O)N2C)cc1OC (centres undefined),3.36*,1.4,-0.02,.,-11.9,-24.1
COCCn1nnnc1C(c1cccc(OC)c1OC)N1CCN(C2CCCCC2)CC1 (centres undefined),17.8*,0.419,0.57,0.108,?,-50.7
C=CCOC(=O)C(C#N)c1nc2ccccc2nc1N1CCC(C(=O)OCC)CC1 (centres undefined),5.09*,0.194,-1.94,-0.829,-2.75,?
O=C(NCCNCCO)C1(C(F)(F)F)C/C(=C\CCO)CCCO1 (centres undefined),.,.,.,0.545,.,.
CCO[C@@H]1OC(C(=O)NCc2ccccc2)=C[C@H](C2CCCCC2)[C@H]1CCCO,.,.,.,-2.49,.,.
COC(=O)C1=C(C)NC(=O)CC1c1cccc(Cl)c1Cl (centres undefined),3.82*,0.00121,.,0.0594,?,-47.4
SMILES,M1 agonist,M1 antagonist,PTK2B oligo ant,Cav3 T inh,M1 agonist conf,M4 agonist ctr
CCOC(=O)c1coc(CNC(=O)c2c(C)oc3c2CCCC3)c1,14.6*,0.272,1.28,-1.04,?,-48.7
Cc1nn(Cc2ccccc2)c(=O)n1N(C)c1ncc(C(F)(F)F)cc1Cl,.,.,2.62,-0.844,.,.
CCn1nc(NC(=O)c2cccnc2)c2cc3ccccc3nc21,5.01*,-0.0959,-0.9,-0.253,-29.9*,-91.6*
Cc1cccn2c(=O)c3cc(C(=O)N4CCc5ccccc5C4)n(C)c3nc12,-0.288,-0.193,.,.,.,.
Cc1cc(S(=O)(=O)N2CCN(Cc3ccc4c(c3)OCO4)CC2)cc(C)c1N1CCCC1=O,3.31*,0.85,.,-0.425,-17.5,-40.4
O=[N+]([O-])c1ccccc1N/N=C\c1ccccc1Cl,.,.,0.79,2.87,.,.
CCOC(=O)c1oc2cccc(O)c2c1CN(Cc1ccccc1)C(C)=O,2.61*,0.73,-0.16,-0.756,?,-43.9
CCN(CCNC(=O)c1ccc2nc(-c3ccccc3NC(C)=O)c(=O)[nH]c2c1)c1ccccc1,.,.,.,0.707,.,.
C=CCNS(=O)(=O)c1cccc2cc(C(=O)O)c(O)cc12,3.58*,0.184,0.53,-0.59,14.9,9.02
CCN=C1SC(CC(=O)Nc2ccccc2)C(=O)N1CC (centres undefined),10.9*,-3.76*,0.39,0.283,?,-55.8
COc1cc(OC)c(C2=NOC(C(=O)NCc3ccc4c(c3)OCO4)C2)cc1Cl (centres undefined),-2.52,-0.782,-0.18,-2.31,.,.
CC(C)N(Cc1nc(-c2ccccc2)no1)C(=O)COc1ccccc1,-0.537,0.595,.,-1.94,.,.
CCOC(=O)C1=C(O)CSC1=Nc1ccc(Cl)cc1,3.75*,1.33,-0.03,-1.39,?,?
CCCCCCc1cc2cc(C(=O)NC)c(=N)oc2cc1O,401*,-14.6*,-2.23,-9.34*,3193*,2756*
CCCn1c2c(c(O)c(C(=O)Nc3ccccc3)c1=O)CCCC2,0.273,-0.149,0.39,.,.,.
COC(C[C@H]1O[C@H]1[C@@H](O)[C@@H](C)OCc1ccccc1)OC,.,.,.,-0.651,.,.
CC1=C(C)/C(=N\OS(=O)(=O)c2ccccc2)C=CC1=O,.,.,1.28,-2.16,.,.
C=CCOC(=O)c1[nH]c2c(c1C)C(=O)CC(c1cc(OC)c(OC)c(OC)c1)C2 (centres undefined),3.3*,0.159,.,0.014,-11.6,-33.2
O=c1c(C=NCCCn2ccnc2)c(-c2ccccc2)[nH]n1-c1nc2ccccc2s1,5.24*,-1.12,0.23,-1.45,-4.57,-18.3
CCOC(=O)C1CCN(c2nc3ccccc3nc2C(C#N)C(=O)OC(C)C)CC1 (centres undefined),27.8*,-0.369,-1.32,-2.29,6.42,-32.5
CC1(C)Cc2c(C#N)c(SCC(=O)c3ccccc3)nc(N3CCOCC3)c2CO1,6.71*,-0.596,-1.19,.,-17.8,?
O=C(NCCc1c[nH]c2ccccc12)c1cnc2sccn2c1=O,3.24*,1.14,.,0.315,-14.2,?
CCN1c2ccccc2-c2nc3ccccc3n2C1c1ccncc1 (centres undefined),0.539,-0.0774,-0.96,-0.824,.,.
CC(C)(C)NC(=O)COC(=O)c1snc(C(=O)NC2CCCCC2)c1N,4.94*,-0.961*,0.07,-2.26,-19.6,?
Cc1nc(Nc2ncc3c(n2)CC(C)(C)CC3=O)nc2ccccc12,-0.813,0.56,.,.,.,.
CCCc1nc(SCC(=O)N2CCC(Cc3ccccc3)CC2)c2c(=O)n(C)c(=O)n(C)c2n1,4*,-1.19,.,0.739,-13.3,-21.4
